From the supplement of paper PMC3334620
In all, about 33,000 sequences were measured (“E-score (-0.5 to 0.5)”: median about -0.054, highest 2% from about 0.35 on). Many of the other results were omitted from the sample, so the highest values are more common in it than they were.

target: T1, Stb5 (UniProt P38699); experiment: PBM E-score (8-mer binding enrichment) (E-score (-0.5 to 0.5)); higher = stronger / more preferred TF binding; conditions: protein concentration: 200 nM; construct: GST-full length
T1 sequence: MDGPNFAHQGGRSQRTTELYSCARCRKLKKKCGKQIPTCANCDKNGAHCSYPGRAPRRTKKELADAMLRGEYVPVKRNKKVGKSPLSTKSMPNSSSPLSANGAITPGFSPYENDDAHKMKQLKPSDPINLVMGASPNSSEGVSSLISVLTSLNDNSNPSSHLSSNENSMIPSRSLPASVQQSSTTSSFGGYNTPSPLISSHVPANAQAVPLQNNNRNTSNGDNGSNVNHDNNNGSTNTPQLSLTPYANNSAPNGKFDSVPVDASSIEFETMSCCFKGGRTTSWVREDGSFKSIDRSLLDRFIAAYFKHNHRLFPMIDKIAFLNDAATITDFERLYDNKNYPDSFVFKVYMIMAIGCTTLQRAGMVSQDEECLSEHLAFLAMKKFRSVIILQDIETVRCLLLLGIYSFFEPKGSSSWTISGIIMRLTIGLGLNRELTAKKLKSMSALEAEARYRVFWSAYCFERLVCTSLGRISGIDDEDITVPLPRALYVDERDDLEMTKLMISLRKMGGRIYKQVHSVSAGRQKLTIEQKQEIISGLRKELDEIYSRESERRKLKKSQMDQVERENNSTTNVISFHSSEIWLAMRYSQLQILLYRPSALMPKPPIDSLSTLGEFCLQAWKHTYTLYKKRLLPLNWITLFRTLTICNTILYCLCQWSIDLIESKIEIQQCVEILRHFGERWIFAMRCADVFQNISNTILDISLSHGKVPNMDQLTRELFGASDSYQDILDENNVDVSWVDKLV
Method in brief: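 Full-length yeast transcription factors or their DNA-binding domains, GST-tagged and expressed with PURExpress, were applied at about 100-200 nM to universal all-10-mer Agilent arrays. These arrays had been made double-stranded by primer extension on fresh or once-stripped slides. Detection used fluorescent anti-GST, normalisation used masliner, and E-scores for ungapped eight-base words pooled with reverse complements came from the Universal PBM Analysis Suite.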

| Sequence | PBM E-score |
| --- | --- |
| ACCCGGTC | 0.204 |
| AACCGGTC | 0.272 |
| ACACCGAG | 0.369 |
| CACACATC | -0.15 |
| CACCGAGG | 0.23 |
| CGCCTGGA | -0.0581 |
| CTCCGACA | 0.366 |
| ACCGTCGA | 0.286 |
| AAAATCCG | 0.345 |
| GCCGGACA | 0.401 |
| ATACCGTA | 0.259 |
| CCGACGGA | 0.394 |
| GAACCTTC | -0.201 |
| AAAGTTTG | -0.169 |
| CTCCGGAC | 0.381 |
| AAAGTCCA | -0.136 |
| GCCCAAGA | -0.114 |
| GCAGTTGA | -0.177 |
| AGACTTAC | -0.161 |
| CAACACCA | -0.1 |
| GTCCGACA | 0.403 |
| ACGGCGTG | 0.208 |
| AAAGCGGA | 0.352 |
| ACGCCGTA | 0.204 |
| ACCTCCGT | 0.302 |

| Sequence | PBM E-score |
| --- | --- |
| CCCCGTGA | 0.146 |
| GCCCCTAC | 0.076 |
| CTCTAATA | -0.188 |
| CCCGCGCG | 0.342 |
| CAATGGCA | 0.022 |
| GATACTCC | 0.146 |
| ACCGCGGG | 0.317 |
| CAGTCCGG | 0.189 |
| GGCACCCA | -0.036 |
| CGGTCCAA | 0.186 |
| GGGATGTA | -0.0169 |
| CCGTGAGC | 0.196 |
| ACTTACCG | 0.195 |
| CGACACCA | 0.0464 |
| ACGGAGCG | 0.299 |
| TCCCACAA | 0.0012 |
| ATGCCGTG | 0.144 |
| ATACCAGA | -0.177 |
| ATGCCGGC | 0.301 |
| TGCCAGAA | -0.307 |
| AGGCGATC | -0.302 |
| GCTATTGA | 0.168 |
| AGTTGCTG | -0.167 |
| CGGACTGA | 0.359 |
| AGCGACGG | 0.245 |

| Sequence | PBM E-score |
| --- | --- |
| CCTCCGCC | 0.223 |
| AACGGATC | 0.16 |
| CACCGCTC | 0.402 |
| AACTCCGA | 0.463 |
| CGCAGAGC | -0.0211 |
| GGCACTGA | 0.00323 |
| CGGTAACC | 0.165 |
| GGGAGTGA | -0.0152 |
| AGCATGGC | -0.178 |
| AACCCGTG | -0.0372 |
| CATGACCA | -0.378 |
| AGCGGTCC | 0.327 |
| AGAAAGAG | -0.102 |
| AACGGTGA | 0.355 |
| AGGGGCGG | 0.36 |
| CGCCAGTC | 0.131 |
| CCCAGTAG | -0.128 |
| ACCGACCA | 0.332 |
| CGTCGGCA | 0.334 |
| CGGACACG | 0.232 |
| CCCGCGGC | 0.333 |
| CTGGGAGA | -0.253 |
| CCAGAAAA | -0.296 |
| CGAAGGAA | -0.188 |
| AGTCTCCG | 0.264 |

| Sequence | PBM E-score |
| --- | --- |
| ACCTTCAA | -0.0982 |
| AAGGACGG | 0.162 |
| TTATAGAA | -0.0532 |
| CGACACCC | 0.0971 |
| AGCTTTTG | -0.139 |
| ACCGGGGG | 0.286 |
| ACGGCACT | 0.427 |
| CTTACCGC | 0.193 |
| ACACCGGT | 0.421 |
| CGCCGACC | 0.345 |
| CCAGGAGG | -0.238 |
| AGGCAACC | -0.251 |
| AGCGGCGC | 0.363 |
| ACGAGCGT | -0.163 |
| GCGTCATA | -0.0207 |
| CAACTCCG | 0.342 |
| CGGTCTCA | 0.376 |
| GGTGCCGA | 0.292 |
| AACCCTGG | -0.284 |
| GACCGATC | 0.323 |
| GAGCTCAA | 0.0147 |
| CGACTAAC | 0.00814 |
| CACTCCGA | 0.242 |
| CGGATATA | 0.443 |
| AGCCGTTA | 0.0306 |

| Sequence | PBM E-score |
| --- | --- |
| CGCGGCAC | 0.288 |
| TACCGGCA | 0.31 |
| AACACCCT | -0.128 |
| ATTATCCC | 0.0778 |
| CACGCCGC | 0.293 |
| AACGCCGA | 0.456 |
| AACCGGCG | 0.313 |
| CGCACTTA | 0.368 |
| ATCGCCTC | -0.271 |
| ACAAGTGT | -0.136 |
| ATAATACC | 0.368 |
| ATATACCC | 0.371 |
| AGTATTAA | -0.0112 |
| CACCGATC | 0.359 |
| GTCGGCAC | 0.374 |
| CATTTCTA | 0.0892 |
| AGGTGTCA | 0.12 |
| TGACGCAA | -0.174 |
| ACATAGAA | -0.0458 |
| ATGCTAAC | -0.0894 |
| CCAGTATA | -0.066 |
| ATGTCCTG | -0.0717 |
| CGTCCGTC | 0.21 |
| AAAACACT | 0.0252 |
| TCCCGCCA | 0.205 |

| Sequence | PBM E-score |
| --- | --- |
| ATACATTC | -0.228 |
| AAACCGAC | 0.222 |
| AACGGAGA | 0.247 |
| ATAGCACG | -0.0126 |
| AGACCCCG | 0.394 |
| CAACATTA | -0.0568 |
| GGGGCCGA | 0.158 |
| AACACCGT | 0.472 |
| AATCCCGA | 0.394 |
| CACCCCGG | 0.277 |
| AGTCAAAA | -0.00563 |
| AGGTTGTC | -0.204 |
| AGCGGCAG | 0.276 |
| TTCTCCAA | -0.0481 |
| CCCTCGAA | -0.222 |
| TATTTACA | -0.157 |
| GGCAGCTA | -0.0896 |
| ATTAGCTG | -0.119 |
| AGCCTGCC | -0.229 |
| AAACCGAA | -0.0132 |
| CAACCCGG | 0.0495 |
| TACGCAGA | -0.163 |
| TAGCGGCA | 0.372 |
| CAGTCGGA | 0.292 |
| GCGGTGGA | 0.177 |

| Sequence | PBM E-score |
| --- | --- |
| ACGGATAG | -0.0573 |
| ACTGCCGC | 0.311 |
| CAGAGTAC | -0.0917 |
| CTTGCCAC | -0.0929 |
| CGAATTGA | -0.12 |
| GAAACCCA | 0.0284 |
| ACTTCGCT | -0.0885 |
| CAGAGGGA | -0.261 |
| CGCGGTAA | 0.343 |
| AACTCCGT | 0.444 |
| ATTACCCG | 0.176 |
| ACCGGCAA | 0.241 |
| ACGGGGTA | 0.248 |
| GGCTTCTA | -0.04 |
| TGTATTAA | -0.0825 |
| GCGGCACA | 0.173 |
| GTCCACGA | -0.134 |
| AAGCGGCA | 0.344 |
| CAAGCGGG | 0.273 |
| AACGCCTC | -0.064 |
| ACCCCGAG | 0.351 |
| GGCTATTA | -0.0171 |
| TATCCTAA | -0.109 |
| CGCCGAGC | 0.261 |
| TGTATACA | 0.0199 |

| Sequence | PBM E-score |
| --- | --- |
| ATAAATCC | 0.382 |
| CTACCGCC | 0.305 |
| CAGATCGG | 0.29 |
| CCGGTGTA | 0.366 |
| TGAACTAA | -0.153 |
| GCGGGCAA | 0.171 |
| CGCCGGAC | 0.396 |
| AGCACCGG | 0.421 |
| GAGGTCCC | -0.19 |
| AGGCGTCA | -0.0617 |
| ACGCCGCA | 0.354 |
| CTAAAAGC | 0.0851 |
| CGTCCGGA | 0.153 |
| AGTGCCAC | -0.251 |
| CGGGCCGA | 0.327 |
| AGACCGAA | 0.236 |
| CTATACCC | 0.229 |
| AGTCCCGA | 0.342 |
| GCGTCGGA | 0.345 |
| CGCTGTTA | 0.445 |
| AGACCAGA | -0.27 |
| GCGGTGCC | 0.387 |
| CGGGTTTC | 0.273 |
| ATGATGGC | -0.19 |
| AGACCCAG | -0.291 |

| Sequence | PBM E-score |
| --- | --- |
| AGCGGAAC | 0.295 |
| CGTCGGAC | 0.38 |
| AGGCCCCA | -0.255 |
| AGCCGCCG | 0.215 |
| GGTCGGAC | 0.369 |
| CCCGTCGA | 0.206 |
| GCCGATAA | 0.313 |
| GCGCCGAC | 0.28 |
| ATCGTATC | -0.175 |
| CAATTTTA | -0.00732 |
| CATGCGGA | 0.167 |
| TATGTCCA | 0.133 |
| CAGCTGAG | -0.231 |
| ATACTCCA | -0.199 |
| AAACCGAT | 0.121 |
| AAGACCGG | 0.418 |
| TATCCCGA | 0.18 |
| AAAACACC | 0.353 |
| ACTCCGCG | 0.357 |
